# Reference: PubChem BioAssay AID1159580 (chemical genetic matrix, 2015)
# Among all 5,500 compounds or so, about 2,000 (36%) were called active. Roughly 18% stayed inconclusive and do not appear here. The list shows a part of the results. Values without a mark were called inactive. No stated cut-off is given here; in the data, active means normalized growth mostly below about 0.91 (no sharp cut-off); inconclusive means no clear call, values can overlap the other calls; inactive means mostly above about 0.92.
# Experiment: chemical genetic growth profiling, strain panel (AID 1159580);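 further: tested at 20 µM; growth read once vehicle control cultures reached saturation at 30 °C; 1 = growth at the plate median or of vehicle wells; lower values mean less growth of the strain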
# Conditions: S. cerevisiae deletion strains, growth OD
smiles,measurement,setting,value
Oc1ccc2c3c1O[C@H]1c4oc5ccccc5c4C[C@@]4(O)C(C2)N(CC2CC2)CCC314 (stereo partly drawn),normalized growth,"locus YAL040C, strain CLN3, hits give low values",1.01
same,normalized growth,"locus YCL061C, strain MRC1 (second series), hits give low values",1
same,normalized growth,"locus YDR363W, strain ESC2, hits give low values",0.994
same,normalized growth,"locus YER002W, strain NOP16, hits give low values",0.988
same,normalized growth,"locus YJR075W, strain HOC1, hits give low values",0.99
same,normalized growth,"locus YMR307W, strain GAS1, hits give low values",0.988
same,normalized growth,"locus YNL175C, strain NOP13, hits give low values",1.01
same,normalized growth,"locus YNL197C, strain WHI3, hits give low values",1.01
same,normalized growth,"locus YNL224C, strain SQS1, hits give low values",1
same,normalized growth,"locus YNL322C, strain KRE1, hits give low values",0.993
same,normalized growth,"locus YOR083W, strain WHI5 (second series), hits give low values",1.01
same,normalized growth,"locus YPL055C, strain LGE1, hits give low values",0.975
O=S(=O)(Nc1cc(C(F)(F)F)ccc1F)c1cc(C(F)(F)F)ccc1Cl,normalized growth,"locus YAR019C, strain CDC15, hits give low values",0.942
same,normalized growth,"locus YBL105C, strain PKC1, hits give low values",0.947
same,normalized growth,"locus YBR135W, strain CKS1, hits give low values",0.937
same,normalized growth,"locus YBR136W, strain MEC1, hits give low values",0.943
same,normalized growth,"locus YBR160W, strain CDC28, hits give low values",0.931
same,normalized growth,"locus YDL017W, strain CDC7, hits give low values",0.944
same,normalized growth,"locus YDL028C, strain MPS1, hits give low values",0.941
same,normalized growth,"locus YDL101C, strain DUN1, hits give low values",0.969
same,normalized growth,"locus YDL108W, strain KIN28, hits give low values",0.949
same,normalized growth,"locus YDL132W, strain cdc53, hits give low values",0.945
same,normalized growth,"locus YDL214C, strain PRR2, hits give low values",0.905
same,normalized growth,"locus YDR052C, strain DBF4, hits give low values",0.957
same,normalized growth,"locus YDR054C, strain cdc34, hits give low values",0.94
same,normalized growth,"locus YDR226W, strain ADK1, hits give low values",0.95
same,normalized growth,"locus YDR477W, strain SNF1, hits give low values",0.917
same,normalized growth,"locus YER123W, strain YCK3, hits give low values",0.868
same,normalized growth,"locus YER133W, strain GLC7, hits give low values",0.923
same,normalized growth,"locus YFL009W, strain cdc4, hits give low values",0.939
same,normalized growth,"locus YFL029C, strain CAK1, hits give low values",0.941
same,normalized growth,"locus YFR003C, strain YPI1, hits give low values",0.946
same,normalized growth,"locus YFR019W, strain FAB1, hits give low values",0.894
same,normalized growth,"locus YFR028C, strain CDC14, hits give low values",0.939
same,normalized growth,"locus YGR040W, strain KSS1, hits give low values",0.905
same,normalized growth,"locus YGR052W, strain FMP48, hits give low values",0.831
same,normalized growth,"locus YGR092W, strain DBF2, hits give low values",0.82
same,normalized growth,"locus YHR030C, strain SLT2, hits give low values",0.644 (active)
same,normalized growth,"locus YHR079C, strain IRE1, hits give low values",0.824
same,normalized growth,"locus YHR082C, strain KSP1, hits give low values",0.771
same,normalized growth,"locus YHR205W, strain SCH9, hits give low values",0.887
same,normalized growth,"locus YIL147C, strain SLN1, hits give low values",0.95
same,normalized growth,"locus YJL095W, strain BCK1, hits give low values",0.886
same,normalized growth,"locus YJL128C, strain PBS2, hits give low values",0.911
same,normalized growth,"locus YJL157C, strain FAR1, hits give low values",0.904
same,normalized growth,"locus YJR016C, strain ILV3, hits give low values",0.941
same,normalized growth,"locus YJR066W, strain TOR1 (second series), hits give low values",0.904
same,normalized growth,"locus YJR066W, strain TOR1, hits give low values",0.82
same,normalized growth,"locus YKL048C, strain ELM1, hits give low values",0.852
same,normalized growth,"locus YKL067W, strain YNK1, hits give low values",0.905
same,normalized growth,"locus YKL101W, strain HSL1, hits give low values",0.88
same,normalized growth,"locus YKL193C, strain SDS22, hits give low values",0.938
same,normalized growth,"locus YKL203C, strain TOR2, hits give low values",0.933
same,normalized growth,"locus YLR113W, strain HOG1, hits give low values",0.715 (active)
same,normalized growth,"locus YLR133W, strain CKI1, hits give low values",0.902
same,normalized growth,"locus YLR403W, strain SFP1, hits give low values",0.902
same,normalized growth,"locus YML070W, strain DAK1, hits give low values",0.864
same,normalized growth,"locus YMR001C, strain CDC5, hits give low values",0.943
same,normalized growth,"locus YMR205C, strain PFK2 (second series), hits give low values",0.925
same,normalized growth,"locus YMR277W, strain FCP1, hits give low values",0.944
same,normalized growth,"locus YNL006W, strain LST8, hits give low values",0.936
same,normalized growth,"locus YNL020C, strain ARK1, hits give low values",0.882
same,normalized growth,"locus YNL161W, strain CBK1, hits give low values",0.939
same,normalized growth,"locus YNL183C, strain NPR1, hits give low values",0.808
same,normalized growth,"locus YNL207W, strain RIO2, hits give low values",0.937
same,normalized growth,"locus YNL222W, strain SSU72, hits give low values",0.938
same,normalized growth,"locus YNL307C, strain MCK1 (second series), hits give low values",0.861
same,normalized growth,"locus YOL078W, strain AVO1, hits give low values",0.935
same,normalized growth,"locus YOL136C, strain PFK27, hits give low values",0.858
same,normalized growth,"locus YOR061W, strain CKA2, hits give low values",0.908
same,normalized growth,"locus YOR119C, strain RIO1, hits give low values",0.951
same,normalized growth,"locus YOR231W, strain MKK1, hits give low values",0.817
same,normalized growth,"locus YOR329C, strain SCD5, hits give low values",0.947
same,normalized growth,"locus YPL031C, strain PHO85, hits give low values",0.881
same,normalized growth,"locus YPL153C, strain RAD53, hits give low values",0.867
same,normalized growth,"locus YPL204W, strain HRR25, hits give low values",0.876
same,normalized growth,"locus YPL209C, strain IPL1, hits give low values",0.935
same,normalized growth,"locus YPL256C, strain CLN2, hits give low values",0.694 (active)
same,normalized growth,"locus YPR025C, strain CCL1, hits give low values",0.937
same,normalized growth,"locus YPR106W, strain ISR1, hits give low values",0.929
same,normalized growth,"locus YPR111W, strain DBF20, hits give low values",0.925
same,normalized growth,"strain NNK1, hits give low values",0.934
same,normalized growth,"strain TSCII, hits give low values",0.941
